Hits are enriched below; roughly 3.1% of the tested compounds scored in any of these assays.
TROY signal inh – blocks TROY-dependent signaling in reporter cells; Q293 LMP1-TROYcd NF-kB luciferase reporter, 4 h; 360,000 tested, 0.98% active; inhibition, % at 10 µM;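 active = compounds whose plate-normalised and pattern-corrected inhibition of the luciferase reporter signal at the single screening dose is 50% or more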
PAX8 reporter – lowers PAX8-driven luciferase in RMG-I cells | RMG-I TPO-luciferase reporter, SteadyGlo, 24 h | inhibition, % at 12.6 µM | 360,000 tested, 1.2% active;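 active = mean replicate inhibition at least 60% with every replicate also reaching 60%; inconclusive = only one of the two criteria is met; inactive = mean below 60% and not all replicates reaching 60%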;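 also: luciferase light reporting Pax8 driven TPO promoter activity; plate controls were median of neutral control wells for no effect and mitoxantrone controls for full effect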
LGR2 antag – inhibitors of bursicon-induced Drosophila LGR2 receptor cAMP signaling | 380,000 tested, 0.35% active | HEK293 LGR2, CRE-luciferase, bursicon-stimulated, 4 h | AID 720647 | inhibition, % at 9.99 µM;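 active = drop in luminescence signal, shown as inhibition above about 50% in the replicate tests, limit read from the data, passing the limit was not always enough; inconclusive = probably only some replicates passing the limit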;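 also: agonist challenge used bursicon conditioned medium at about half maximal strength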
EWS-Fli block – inhibitors of EWS/Fli oncoprotein transcriptional activity; A673 NR0B1-luciferase reporter, viability-normalised; inhibition, % at 12.6 µM; 350,000 tested, 0.67% active; AID 651661;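 active = mean inhibition of at least 50% after viability correction, with every replicate also passing that limit; inconclusive = mean reaches 50% but only one of two replicates passes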;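 also: firefly luciferase signal divided by Alamar Blue viability fluorescence both relative to DMSO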
TWEAK Fn14 block – inhibitors of TWEAK-Fn14 interaction signaling. 360,000 tested, 2% active. TWEAK-stimulated Fn14 reporter cells, luciferase luminescence, 8 h. AID 1159606. inhibition, % at 10 µM; in the data active = inhibition above about 50%
LMP1 NFkB inh – reduces LMP1-driven NF-kappaB luciferase signal; LMP1-induced NF-kappaB luciferase reporter cells, luminescence; inhibition, % at 12.5 µM; 350,000 tested, 0.69% active; AID 504558; in the data active = inhibition above about 41%; inconclusive = no clear call, values can overlap the other calls;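 also: 0% = neutral control wells and 100% = reference inhibitor control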
* = called active by the depositor; ? = inconclusive; / = not tested or not shown.

SMILES | TROY signal inh | PAX8 reporter | LGR2 antag | EWS-Fli block | TWEAK Fn14 block | LMP1 NFkB inh
CCOC(=O)C1=C(CC)Nc2ccccc2N=C1NC(=O)c1oc2ccccc2c1C | 25 | 64* | 22 | 8 | 25 | -4
CCCNC(=O)[C@@H]1[C@@H](CO)[C@@H]2Cn3c(ccc(-c4ccncc4)c3=O)[C@H]1N2CC1CC1 | / | 0 | -6 | -2 | / | /
COc1ccc(S(=O)(=O)N(C)C[C@H]2Oc3cc(C#CC4CCCC4)ccc3S(=O)(=O)N([C@@H](C)CO)C[C@@H]2C)cc1 | / | 90* | 15 | 7 | / | /
Cc1nc2ncccn2c1-c1csc(Nc2ccccc2)n1 | 32 | -5 | / | 11 | 30 | 40*
C[C@@H]1CN([C@@H](C)CO)C(=O)c2cc(C#C[C@@H](C)O)cnc2O[C@H]1CN(C)C(=O)c1ccccc1F | / | / | 6 | -4 | / | /
N#C[C@@H]1[C@@H](c2ccccc2-c2ccccc2)[C@H](CO)N1C(=O)Cc1ccccc1 | / | -8 | 9 | -4 | / | /
COc1ccc(/C=C2\Sc3ccc(C(=O)N4CCN(Cc5ccccc5)CC4)cc3N(C)C2=O)cc1OC | 56* | 77* | 18 | 34 | 84* | 29
O=S(=O)(Nc1cc(Sc2cccc3cccnc23)c(O)c2ccccc12)c1ccccc1 | / | 105* | / | 6 | / | /
COCC#Cc1ccc2c(c1)O[C@H](CN(C)C)[C@@H](C)CN([C@H](C)CO)S2(=O)=O | / | 6 | -4 | 2 | / | /
CC[n+]1c(/C=C/c2ccc(N(C)C)cc2)ccc2ccccc21 | 74* | 90* | 11 | 48 | 71* | 52*
O=C(N/N=C/c1ccc(OC(F)F)cc1)c1cccc(S(=O)(=O)N2CCOCC2)c1 | 10 | 10 | 7 | -4 | 71* | -7
O=[N+]([O-])c1ccc(Sc2cc[n+]([O-])c3ccccc23)c([N+](=O)[O-])c1 | 3 | 22 | ? | -9 | 77* | -13
Cc1cccc(C)c1Nc1ncnc(N)c1[N+](=O)[O-] | 7 | -11 | 6 | -10 | -12 | -5
COC(=O)[C@]12CCCCC=C1N(Cc1ccc3c(c1)OCO3)C(=O)[C@H](CC(=O)N1CCN(C(=O)c3ccco3)CC1)C2 | / | 27 | -9 | 3 | / | /
Cc1cc(N2CCC(C(=O)NCC3CC3)CC2)nc(-c2ccccc2)n1 | 6 | 13 | / | / | 78* | 4
O=C(CSc1c(Cl)cccc1Cl)NC1CCCc2ccccc21 (stereo unspecified) | 12 | 9 | -10 | 2 | -5 | 1
COc1ccc2[nH]c(=O)c(CN(Cc3cccs3)S(=O)(=O)c3c(C)ccc4nsnc34)cc2c1 | 25 | 30 | / | / | 61* | 26
CN1C2CCC1/C(=C\c1ccccc1)C(=O)/C2=C\c1ccccc1 | -7 | / | / | / | 56* | -63
CC=Cc1ccc2n(c1=O)C[C@@H]1[C@@H](CO)[C@H](C(=O)N(C)C)N(CCC)[C@H]21 (mixture of isomers) | / | / | -13 | -1 | / | /
CO[C@@H]1CN(C)C(=O)c2ccc(NS(=O)(=O)c3ccccc3)cc2OC[C@H](C)NC[C@H]1C | / | / | -4 | 7 | / | /
COC(=O)c1cccc(COC(=O)c2ccccc2NC(=O)c2ccco2)c1 | -32 | / | / | / | 3 | 51*
COC(=O)c1nn(-c2ccc(OC)cc2)c(=O)cc1O | -5 | -13 | 0 | 2 | -1 | -3
O=C(CCN1C(=O)c2ccccc2C1=O)Nc1ccc(-c2nc3ccccc3o2)cc1 | -21 | / | / | / | -25 | 5
C=Cc1ccc(CC2(C)C(=O)Nc3ccc(-c4cccnc4)cc32)cc1 (stereo unspecified) | 48 | -2 | 16 | -11 | 81* | /
Cc1ccc(-c2nc3c(c(SCC(=O)N4CCCC4)n2)COC(C)(C)C3)cc1 | 11 | 14 | 9 | 2 | 11 | 4
SMILES | TROY signal inh | PAX8 reporter | LGR2 antag | EWS-Fli block | TWEAK Fn14 block | LMP1 NFkB inh
O=C(N/N=C/c1cc2c(cc1Br)OCO2)c1ccccn1 | -39 | -201 | -26 | -87 | -11 | /
C[C@@H]1CN([C@@H](C)CO)C(=O)Cc2cc(NS(=O)(=O)c3cccs3)ccc2O[C@H]1CN(C)C(=O)Nc1ccccc1 | / | -21 | 20 | -10 | / | /
O=C(c1cccs1)N1C[C@@H](O)[C@H](n2cc(C3CC3)nn2)C[C@@H]1c1ccccc1 | -10 | 2 | 6 | -8 | -2 | -5
CCc1ccc(S(=O)(=O)/N=C2\C=C(Nc3ccc(C(=O)O)cc3)C(=O)c3ccccc32)cc1 | 48 | 93* | 103* | 19 | 96* | 0
COc1ccc(C(=O)Nc2nnc(-c3ccccc3)s2)cc1 | -62 | -74 | -27 | -74 | -50 | -58
C[C@@H]1CCCCO[C@@H](CN(C)Cc2ccc(C(F)(F)F)cc2)[C@@H](C)CN([C@@H](C)CO)C(=O)c2cc(NC(=O)CCCN(C)C)ccc2O1 | / | 3 | -10 | 5 | / | /
COc1ccc(NC(=O)N(C)C[C@@H]2OCCCC[C@H](C)Oc3ccc(NS(=O)(=O)c4ccccc4)cc3C(=O)N([C@@H](C)CO)C[C@@H]2C)cc1 | / | 15 | 9 | 7 | / | /
CCC(=O)Nc1ccc(C(=O)OCc2ccc(Cl)c(Cl)c2)cc1 | 1 | -16 | -18 | -6 | 0 | 0
O=C(Nc1ccsc1C(=O)O)c1cccc(Oc2ccccc2)c1 | 53* | -59 | 46 | -18 | 53* | -25
COc1cccc(-c2nc(NCC3CCCO3)c3ccccc3n2)c1O (stereo unspecified) | -36 | / | / | / | 35 | -8
CC(C)C(CCNC1CCN(C)CC1)c1ccc(Cl)cc1 (stereo unspecified) | -15 | 19 | -9 | 26 | 1 | -23
C[C@@H]1CCCCO[C@@H](CN(C)C(=O)Nc2ccc(F)cc2)[C@H](C)CN([C@H](C)CO)C(=O)c2cc(NC(=O)CCCN(C)C)ccc2O1 | / | -1 | 0 | / | / | /
Cc1noc(C)c1S(=O)(=O)Nc1ccc2c(c1)C(=O)N([C@@H](C)CO)C[C@H](C)[C@@H](CN(C)C(=O)Nc1ccc(C(F)(F)F)cc1)OCCCC[C@H](C)O2 | / | 107* | -1 | -4 | / | /
CN1C[C@H]2[C@@H](c3ccccc31)[C@H](CO)N2Cc1ccccc1Cl | / | 15 | 14 | 1 | / | /
CCC(=O)N1[C@H](CN(C)C(C)=O)[C@@H](c2ccc(-c3cccnc3)cc2)[C@@H]1CO | / | -20 | -17 | 3 | / | /
Cc1cc2nnc(SCC(=O)NCc3ccco3)n2c2ccccc12 | 1 | 31 | 2 | 51* | 7 | 2
Cc1ccc(Cl)cc1-n1ncc2c(NNC(=O)c3ccco3)ncnc21 | -2 | -24 | -2 | -7 | 63* | 2
COc1cc(C2CC(=O)N(c3ccc(C)cc3)C(=O)C2)cc(OC)c1OC | 7 | 20 | -10 | 53* | 21 | 7
COc1cccc(-c2nc(NC(C)C)c3ccccc3n2)c1O | 28 | / | / | / | 68* | 6
O=S(=O)(c1ccccc1)N1CCCCN2[C@H](C1)[C@H](c1ccc(-c3ccccc3F)cc1)[C@@H]2CO | / | -32 | 7 | -16 | / | /

High-throughput results deposited in PubChem by several laboratories.
